Screens as filed in PubChem.
This is a sample that favours compounds with a hit; in the whole collection about 4.7% have one here.
TRHR enhancer: allosteric enhancers of human TRH receptor. P34981. TRHR cells, fluo-8 calcium fluorescence, EC20 TRH enhancement. enhancement, % at 2 µM. 360,000 compounds, 0.66% hits; in the data active = enhancement above about 30%; also: 0% is about no effect
Target sequence (P34981 whole entry, looked up): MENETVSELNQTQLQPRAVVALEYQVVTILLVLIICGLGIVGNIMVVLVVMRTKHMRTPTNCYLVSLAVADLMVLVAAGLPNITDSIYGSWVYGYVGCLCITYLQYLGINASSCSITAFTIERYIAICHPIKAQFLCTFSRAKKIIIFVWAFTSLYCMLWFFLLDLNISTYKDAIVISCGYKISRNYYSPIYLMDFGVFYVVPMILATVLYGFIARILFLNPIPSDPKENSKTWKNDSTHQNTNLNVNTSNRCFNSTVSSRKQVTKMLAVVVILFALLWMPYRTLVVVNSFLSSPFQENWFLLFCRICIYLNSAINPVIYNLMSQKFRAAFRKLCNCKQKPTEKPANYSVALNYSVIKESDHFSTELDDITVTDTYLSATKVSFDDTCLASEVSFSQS
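TRHR-expressing cells loaded with fluo-8 calcium dye were read kinetically (ex 480/em 530) during compound addition, then stimulated with an EC20 of TRH (10 nM final). Enhancement of the Gq-mediated intracellular calcium response was scored.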
D1 PAM: human D1 dopamine receptor positive modulation; 360,000 compounds, 0.036% hits; P21728; HEK293 TREx D1 cells, calcium flux, dopamine EC20 potentiation; potentiation, % at 10 µM; in the data active = potentiation above about 30%; also: 0% is about no effect
TRHR agonist: TRH receptor (human) agonism. TRHR cells, calcium flux fluo-8, FDSS agonist mode. activation, % at 2 µM. 360,000 compounds, 0.18% hits. P34981; also: 0% is about no effect
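Read-out: compound-evoked intracellular calcium rise in TRHR cells, fluo-8 dye, kinetic FDSS fluorescence at 1 s/cycle following a 10-cycle baseline. Cells cultured overnight before dye loading (30 min–1.5 h, RT).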
D1 ag: activates the human D1 dopamine receptor; 360,000 compounds, 1% hits; AID 504660; HEK293 T-REx D1 cells, calcium flux, agonist mode; activation, % at 2 µM; also: 0% is about no effect
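Tetracycline-induced HEK293 TREx D1 cells, force-coupled to calcium signalling, were dye-loaded with a no-wash calcium kit. Compound was pin-added after a 10 s baseline. Fluorescence was read kinetically at 1 cycle/s for 180 s, with calcium rises flagged as agonism.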
D1 antagonist: antagonists of human D1 dopamine receptor; HEK293 TREx D1 cells, calcium flux, dopamine EC80; active compounds read low; activity change, negative = inhibition, % at 10 µM; 360,000 compounds, 3.2% hits; in the data active = activity change below about -30%; also: % is scaled to controls: 0 for no effect and ±100 for the full control effect
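Compound effects on dopamine-evoked calcium signalling were measured in tetracycline-induced HEK293 Trex D1 cells. Dopamine at EC80 followed a 180 s compound pre-read, and fluorescence was tracked kinetically for 180 s more.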
* marks the source's active call; other numbers are inactive results; nt = no result shown. Rule as the data show it, unless noted: active = activation above about 30%; inactive = the rest.

SMILES | TRHR enhancer | D1 PAM | TRHR agonist | D1 ag | D1 antagonist
COc1ccc(NC(=S)NC(C)Cc2cccs2)cc1 (stereo not drawn) | 12 | -1 | -1 | 2 | 4
CCOC(=O)Cn1nnnc1CN1CCN(c2ccc(OC)cc2)CC1 | 34* | -3 | 1 | 4 | -2
Clc1ccccc1Cn1nnc(-c2cccs2)n1 | -1 | -8 | -1 | 20 | -16
Cc1oc(-c2ccc(C(=O)NCCc3ccc(Cl)cc3)cc2)nc1CSc1ccccc1 | 0 | 1 | 3 | 32* | 0
CCOC(=O)c1c(C)[nH]c(C(=O)NCc2ccco2)c1C | 3 | -6 | 0 | 0 | -71*
COCCN1Cc2cccc(C(=O)Nc3ccc(C(=O)OC)cc3)c2C1=O | 5 | 0 | 1 | 1 | -23
Cc1nn(C)c2c1c(-c1ccccc1)cc(=O)n2Cc1ccccc1C#N | 5 | -4 | -1 | 20 | 2
CN(C)CCCN(C(=O)c1ccco1)c1nc(-c2ccc(Cl)cc2)cs1 | 1 | -6 | 0 | 33* | -42*
COC(=O)c1cc2sccc2n1CC(=O)Nc1ccc(C)cc1C | -1 | -3 | 0 | 0 | 5
COc1ccc(Cn2ncc3c4sc(C)cc4n(C)c3c2=O)cc1 | 5 | 5 | -2 | 2 | -10
Cc1n[nH]c(C)c1CCCCOc1ccccc1[N+](=O)[O-] | -2 | -5 | 0 | 19 | -33*
Cc1ccc(CNC(=O)c2cccc3c2C(=O)c2ccc(N4CCOCC4)cc2S3(=O)=O)cc1 | 3 | -3 | 2 | 49* | nt
Cc1ccccc1OCCCCc1c(C)n[nH]c1C | 0 | -5 | -1 | 8 | -25
CCc1ccccc1N1CC(c2nc3ccccc3n2CCCCOc2ccccc2OC)CC1=O (stereo not drawn) | -18 | 0 | 4 | 60* | -7
COc1cc(/C=C(\C#N)c2nc3ccccc3[nH]2)ccc1OCc1cccc(C(F)(F)F)c1 | -1 | -2 | 2 | 0 | 17
O=C(c1ccc2c(c1)N(Cc1cccc(Cl)c1)C(=O)c1ccccc1S2=O)N1CCC(Cc2ccccc2)CC1 (stereo not drawn) | -2 | 0 | 1 | 5 | 2
C=CC[n+]1c(-c2ccc(C)cc2)csc1Nc1ccc(NC(C)=O)cc1 | -1 | -14 | 0 | 5 | -47*
COc1cccc(N2CCN(S(=O)(=O)c3cccc4cccnc34)CC2)c1 | -3 | 3 | 0 | 6 | -7
COc1ccc(-c2noc(-c3ccc(N4CCN(c5ccccc5OC)CC4)c([N+](=O)[O-])c3)n2)cc1 | -2 | 4 | 0 | 1 | -16
CC(C)(C)c1cc(C(F)(F)F)nc(SCCCNC(=O)c2ccco2)n1 | 14 | -3 | 0 | 19 | -38*
CCN(C(=O)Cn1cnc2c1c(=O)n(C)c(=O)n2C)c1ccccc1C | 21 | -1 | 0 | -1 | 7
O=C(COC(=O)c1ccncc1)NC(=O)C1CCCCC1 | -8 | 2 | 1 | 4 | -36*
Cc1cc(C)n2nc(SCN3C(=O)c4ccccc4C3=O)nc2n1 | -10 | 0 | -3 | 1 | -33*
CCSc1nnc(NC(=O)c2cccc(S(=O)(=O)N(C)c3ccc(C)cc3)c2)s1 | -3 | -7 | 0 | 3 | -54*
Cc1nc(N2CCN(C(=O)c3ccco3)CC2)nc2c1C(=O)CCC2 | 0 | -9 | -1 | 6 | 3
COCCC1CCCCN1C(=O)c1cc(COc2ccc(-n3cncn3)cc2)on1 (stereo not drawn) | -4 | -9 | 0 | 18 | -64*
CNc1nc(-c2ccc(S(=O)(=O)N3CCCCC3)cc2)cs1 | -12 | -4 | -1 | 10 | -33*
COc1cccc(NS(=O)(=O)c2ccc3c(c2)NC(=O)C(C)S3)c1 (stereo not drawn) | -5 | 7 | 0 | 13 | 0
CCCCCCCCCCC[N+](C)(C)CC/C=C1/c2ccccc2Sc2ccc(Cl)cc21 | 1 | -9 | 2 | 48* | -8
O=C(COc1ccc(Cl)cc1Cl)NCC(=O)N/N=C/c1c[nH]c2ccccc12 | 35* | 7 | 0 | 0 | 5
